Drawing on PubChem BioAssay (Tox21), this text covers Potency for eight compounds.

Experiment [1] in a line: Nuclear factor erythroid 2-related factor 2/antioxidant responsive element (Nrf2/ARE) small molecule agonists: qHTS cell viability counter screen in human keratinocytes (AID 1919968; active = well fitted curve in the direction sought with a large enough effect in the repeat runs; an effect the other way counts as inactive or inconclusive; also: nearly all actives have a fitted effect of over 55% in size; also: potency is read from the fitted curve at half-maximal effect). In a few lines: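 Stably transfected HaCaT (KeratinoSens), 1,500/well. Test agents in DMSO were applied for 23 h, 37 C/5% CO2. CellTiter-Fluor was incubated 1 h before the fluorescence read.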

A short description of experiment [2]: Nuclear factor erythroid 2-related factor 2/antioxidant responsive element (Nrf2/ARE) small molecule agonists: luciferase reporter gene qHTS assay in human keratinocytes (AID 1919969; also: nearly all actives have a fitted effect of over 35% in size; also: potency is read from the fitted curve at half-maximal effect). (A reporter such as luciferase makes a cellular process visible.)
The target of experiment [3] is Gonadotropin-releasing hormone receptor (Homo sapiens) (UniProt P30968). The experiment can be described thus: Human gonadotropin-releasing hormone receptor (GnRHR) small molecule agonists, calcium flux assay in GnRHR-HEK293 cells (AID 1920063). Also: nearly all actives have a fitted effect of over 35% in size. Summed up:
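Stable human GnRHR HEK293 line. 18 h plating, then calcium dye for 1 h at 37 C. Agonist-mode compound addition from DMSO stocks; fluorescence monitored 3 min.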
For orientation: Calcium flux is commonly read through the fluorescence of an indicator in the cells.

In experiment [4] the target is KiSS-1 receptor (Homo sapiens) (UniProt Q969F8). The experiment in a line: Human kisspeptin (KISS1R) small molecule agonists, calcium flux assay in KISS1R-HEK293 cells (AID 1920064; active = well fitted curve in the direction sought with a large enough effect in the repeat runs; an effect the other way counts as inactive or inconclusive). In a few lines:
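After overnight (18 h) culture at 37 C/5% CO2, human KISS1R-HEK293 cells received calcium dye for 1 h, then test compound; emission at 540 nm (excitation 480 nm) was tracked for 3 min.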

Experiment [5] can be described thus: G protein-coupled receptor (GPCR) small molecule agonists, calcium flux assay: HEK293 wild type cell line counter screen (AID 1920065). Summed up: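 Following 18 h incubation at 37 C/5% CO2, plates got calcium dye for 1 h; compounds, ATP or DMSO were then pinned in and fluorescence followed kinetically (480/540 nm).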
Experiment [6] is described as follows: p53 small molecule agonists, cell-based qHTS assay with human liver microsomes: qHTS cell viability counter screen (AID 1963579). Also: nearly all actives have a fitted effect of over 45% in size. Also: potency is read from the fitted curve at half-maximal effect. Summed up:
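Metabolic activation used human liver microsomes and NADPH, both 0.5 mg/mL final, over 16 hours at 37 C on p53RE-bla cells (4,000/well). Cytotoxicity measured by CellTiter-Glo luminescence, 30 min at room temperature.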
(qHTS replaces the single test concentration by a dilution series.)

Experiment [7] in a line: p53 small molecule agonists, cell-based qHTS assay with rat liver microsomes: qHTS cell viability counter screen (AID 1963580). Also: nearly all actives have a fitted effect of over 45% in size. Summed up: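 After the beta-lactamase ratio was read, CellTiter-Glo was added to the same wells and luminescence measured at 30 min; cells had been treated 16 h at 37 C with compounds, rat liver microsomes and NADPH (0.5 mg/mL final each).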
The nature of experiment [8]: p53 small molecule agonists, cell-based qHTS assay: qHTS cell viability counter screen (AID 1963581). Also: nearly all actives have a fitted effect of over 45% in size. Also: potency is read from the fitted curve at half-maximal effect. In a few lines: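 qHTS counter screen: 16 h compound exposure at 37 C of p53RE-bla HCT-116 cells (4,000 per well, seeded 5 h prior), cell viability by ATP luminescence.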
A short description of experiment [9]: p53 small molecule agonists, cell-based qHTS assay (AID 1963582; active = well fitted activation curve with a large enough effect in the signal ratio in the repeat runs, not every such curve was filed as active; the % refers to the signal ratio). Summed up: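 Measured: fluorescence from cleaved LiveBLAzer substrate. System: p53RE-bla cells, 16 h compound treatment at 37 C, 2 h substrate step at room temperature.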
In experiment [10] the target is 5-hydroxytryptamine receptor 2A (Homo sapiens) (UniProt P28223). The experiment in a line: 5-hydroxytryptamine receptor 2A (HTR2A) small molecule antagonists, cell-based qHTS assay (AID 1963586). Also: nearly all actives have a fitted effect of over 45% in size. In a few lines: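 CHO cells stably expressing human HTR2A were plated for 18 h at 37 C, then loaded with calcium dye for 1 h. Compounds were preincubated 5 min at room temperature before DOI (4 nM solution) was added. Kinetic fluorescence was read for 3 min.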

Experiment [11] shares this target. The experiment can be described thus: 5-hydroxytryptamine receptor 2A (HTR2A) small molecule agonists, cell-based qHTS assay (AID 1963587). Also: nearly all actives have a fitted effect of over 30% in size. In a few lines:
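CHO cells stably expressing human HTR2A, plated 18 h, loaded with calcium dye 1 h at 37 C. Agonist mode: compounds added and intracellular calcium fluorescence recorded kinetically for 2 min at 1 sec intervals.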

Experiment [12] has as its target Muscarinic acetylcholine receptor M1 (Homo sapiens) (UniProt P11229). The experiment in a line: Cholinergic receptor muscarinic 1 (CHRM1) small molecule antagonists, cell-based qHTS assay (AID 1963588). Also: nearly all actives have a fitted effect of over 40% in size. Also: potency is read from the fitted curve at half-maximal effect. Summed up: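 Compounds were tested at 15 concentrations in three independent runs. Dye-loaded CHRM1-CHO cells were exposed 5 min at room temperature before stimulation by acetylcholine added at 50nM. Intracellular calcium was read kinetically on FDSS for 3 min.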

For experiment [13] the target is unchanged. The experiment can be described thus: Cholinergic receptor muscarinic 1 (CHRM1) small molecule agonists, cell-based qHTS assay (AID 1963589). Also: nearly all actives have a fitted effect of over 35% in size. Summed up: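 Kinetic fluorescence (1 s intervals) of calcium-sensitive dye in human M1 CHO cells after compound addition; cells pre-incubated 18 h at 37 C/5% CO2 and dye-loaded 1 h.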
A short description of experiment [14]: cAMP Responsive Elements (CRE) small molecule agonists, cell-based qHTS assay (AID 1963590). Summed up: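 Test agents in DMSO were incubated 3 h at 37 C/5% CO2 with CRE-bla HEK 293T cells seeded 18 h earlier; LiveBLAzer B/G FRET substrate was added and read after 2 h at room temperature.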
Experiment [15] is described as follows: cAMP Responsive Elements (CRE) small molecule antagonists, cell-based qHTS assay (AID 1963591; active = well fitted inhibition curve with a large enough effect in the signal ratio in the repeat runs, not every such curve was filed as active; the % refers to the signal ratio). In a few lines:
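Reporter line CRE-bla HEK 293T in dialyzed-FBS DMEM; cells preincubated 18 h, treated 3 h with compound plus NKH477 (0.25 uM final); LiveBLAzer FRET, 2 h RT.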

Experiment [16] addresses Beta-2 adrenergic receptor (Homo sapiens) (UniProt P07550). The experiment in a line: Adrenergic beta2 receptor (ADRB2) small molecule antagonists, cell-based qHTS assay (AID 1963592). Also: series mostly up to about 92 µM; nearly all actives have a fitted effect of over 50% in size. In a few lines:
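Assay format: CHO-ADRB2 cells, 18-20hr seeding at 37C/5% CO2, then compound plus 1nM isoproterenol agonist mix for 0.5hr RT. Homogeneous time-resolved fluorescence cAMP detection after 1hr, expressed as 665/615 nm ratio.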

The target is the same in experiment [17]. The experiment can be described thus: Adrenergic beta2 receptor (ADRB2) small molecule agonists, cell-based qHTS assay (AID 1963593).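 Also: CHO cells stably overexpressing human ADRB2.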 Summed up: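 CHO cells stably over-expressing ADRB2 were plated overnight at 37C, then dosed with compounds plus a stimulation mix containing 100uM IBMX and 25uM Ro-20-1724 for 0.5hr at room temperature. cAMP was measured by HTRF competition, 1hr.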

In experiment [18] the target is D(2) dopamine receptor (Homo sapiens) (UniProt P14416). The experiment in a line: Dopamine D2 receptor (DRD2) small molecule agonists, cell-based qHTS assay (AID 1963594). Also: nearly all actives have a fitted effect of over 35% in size. Summed up: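 HEK293 cells stably expressing human DRD2, pre-treated with PDE inhibitor Ro20-1724 (0.1 mM final) and compound 10 min at room temperature, then stimulated with NKH477 (200nM […]) for 30 min. cAMP read by HTRF (665/620 nm).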

Experiment [19] has the same target. The experiment in a line: Dopamine D2 receptor (DRD2) small molecule antagonists, cell-based qHTS assay (AID 1963595; active = well fitted inhibition curve with a large enough effect in the signal ratio in the repeat runs, with a control signal flat; the % refers to the signal ratio; also: potency is read from the fitted curve at half-maximal effect). In a few lines:
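DRD2-HEK293; 0.1 mM Ro20-1724; cpd 10 min RT; NKH477 200 nM + quinpirole 12 nM, 30 min RT; HTRF cAMP (cAMP-d2/anti-cAMP cryptate), 665/620 nm ratio after 1 h.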

The nature of experiment [20]: p53 small molecule agonists, cell-based qHTS assay with human liver microsomes (AID 1963577).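 Also: p53 response element beta-lactamase reporter cells with liver microsomes plus NADPH.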 In a few lines: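 With metabolic activation: human liver microsomes (0.5 mg/mL final) plus NADPH (0.5 mg/mL final) added alongside compounds to p53RE-bla cells; 16 h 37 C exposure; beta-lactamase read by LiveBLAzer fluorescence.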

SMILES strings stand for the structures. Values joined by “and” are separate entries in the source; they are usually repeats but may differ in a detail not shown here. Identical values can stand only once. Results filed as inconclusive are left out. The source holds several records for some structures; these can differ, active in one and inactive in another. Active and inactive are the calls of the source. Unless noted, calls follow the shape of the full dose curve.
% is scaled to controls: 0 for no effect and ±100 for the full control effect.

Sequence of KiSS-1 receptor (Homo sapiens) (Q969F8 whole entry, looked up): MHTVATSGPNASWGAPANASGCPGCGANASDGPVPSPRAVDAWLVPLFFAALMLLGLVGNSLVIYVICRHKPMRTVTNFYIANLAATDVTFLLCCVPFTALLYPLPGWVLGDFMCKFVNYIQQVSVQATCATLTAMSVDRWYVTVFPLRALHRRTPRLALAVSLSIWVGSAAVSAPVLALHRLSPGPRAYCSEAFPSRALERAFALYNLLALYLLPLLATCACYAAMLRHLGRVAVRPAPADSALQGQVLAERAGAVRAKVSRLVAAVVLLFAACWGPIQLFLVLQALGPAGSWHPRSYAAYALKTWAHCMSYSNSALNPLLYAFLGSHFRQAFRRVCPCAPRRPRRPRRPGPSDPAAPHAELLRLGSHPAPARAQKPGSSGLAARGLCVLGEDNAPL
Sequence of D(2) dopamine receptor (Homo sapiens) (P14416 whole entry, looked up): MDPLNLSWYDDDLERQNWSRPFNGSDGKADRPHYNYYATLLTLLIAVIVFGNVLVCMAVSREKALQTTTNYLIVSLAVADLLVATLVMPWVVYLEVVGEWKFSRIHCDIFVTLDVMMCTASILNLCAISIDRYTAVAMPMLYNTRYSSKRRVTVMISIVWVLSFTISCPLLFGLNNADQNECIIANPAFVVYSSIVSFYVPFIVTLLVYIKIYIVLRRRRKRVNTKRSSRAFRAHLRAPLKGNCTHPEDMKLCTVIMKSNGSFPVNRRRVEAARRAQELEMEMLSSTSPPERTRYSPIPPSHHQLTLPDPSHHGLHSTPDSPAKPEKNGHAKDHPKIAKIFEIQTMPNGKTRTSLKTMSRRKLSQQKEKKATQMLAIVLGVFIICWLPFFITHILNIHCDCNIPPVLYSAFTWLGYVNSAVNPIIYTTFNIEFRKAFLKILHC
Sequence of 5-hydroxytryptamine receptor 2A (Homo sapiens) (P28223 whole entry, looked up): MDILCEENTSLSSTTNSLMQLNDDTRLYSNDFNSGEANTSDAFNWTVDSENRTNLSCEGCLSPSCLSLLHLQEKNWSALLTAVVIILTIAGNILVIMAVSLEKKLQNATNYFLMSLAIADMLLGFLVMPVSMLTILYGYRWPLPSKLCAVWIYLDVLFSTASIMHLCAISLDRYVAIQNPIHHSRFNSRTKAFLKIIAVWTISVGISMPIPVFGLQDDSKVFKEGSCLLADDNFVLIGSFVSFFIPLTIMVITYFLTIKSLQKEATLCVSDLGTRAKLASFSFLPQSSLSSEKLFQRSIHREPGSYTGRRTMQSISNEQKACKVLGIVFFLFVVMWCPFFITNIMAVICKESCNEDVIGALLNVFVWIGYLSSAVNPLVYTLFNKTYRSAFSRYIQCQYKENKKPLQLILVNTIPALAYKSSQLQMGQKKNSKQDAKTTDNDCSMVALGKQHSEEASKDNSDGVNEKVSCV
Sequence of Gonadotropin-releasing hormone receptor (Homo sapiens) (P30968 whole entry, looked up): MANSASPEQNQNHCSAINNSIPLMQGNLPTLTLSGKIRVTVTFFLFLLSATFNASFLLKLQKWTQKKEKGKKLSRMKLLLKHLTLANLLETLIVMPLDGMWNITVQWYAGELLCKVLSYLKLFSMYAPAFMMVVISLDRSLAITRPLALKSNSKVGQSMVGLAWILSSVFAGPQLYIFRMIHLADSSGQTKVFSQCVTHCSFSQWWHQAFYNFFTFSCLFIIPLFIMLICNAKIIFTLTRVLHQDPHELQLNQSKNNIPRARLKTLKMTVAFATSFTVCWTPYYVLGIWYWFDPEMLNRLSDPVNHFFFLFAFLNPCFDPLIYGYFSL
Sequence of Beta-2 adrenergic receptor (Homo sapiens) (P07550 whole entry, looked up): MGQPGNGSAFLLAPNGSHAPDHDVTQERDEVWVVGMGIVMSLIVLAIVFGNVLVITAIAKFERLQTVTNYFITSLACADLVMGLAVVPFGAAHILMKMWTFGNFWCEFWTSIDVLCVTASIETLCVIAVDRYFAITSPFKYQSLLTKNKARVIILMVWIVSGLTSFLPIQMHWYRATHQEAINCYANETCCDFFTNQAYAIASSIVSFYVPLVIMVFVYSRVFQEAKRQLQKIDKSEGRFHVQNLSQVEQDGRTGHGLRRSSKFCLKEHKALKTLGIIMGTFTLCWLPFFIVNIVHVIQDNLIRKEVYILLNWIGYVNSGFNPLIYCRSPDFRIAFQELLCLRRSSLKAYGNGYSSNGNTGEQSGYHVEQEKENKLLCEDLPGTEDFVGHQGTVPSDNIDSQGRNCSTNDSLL
Sequence of Muscarinic acetylcholine receptor M1 (Homo sapiens) (P11229 whole entry, looked up): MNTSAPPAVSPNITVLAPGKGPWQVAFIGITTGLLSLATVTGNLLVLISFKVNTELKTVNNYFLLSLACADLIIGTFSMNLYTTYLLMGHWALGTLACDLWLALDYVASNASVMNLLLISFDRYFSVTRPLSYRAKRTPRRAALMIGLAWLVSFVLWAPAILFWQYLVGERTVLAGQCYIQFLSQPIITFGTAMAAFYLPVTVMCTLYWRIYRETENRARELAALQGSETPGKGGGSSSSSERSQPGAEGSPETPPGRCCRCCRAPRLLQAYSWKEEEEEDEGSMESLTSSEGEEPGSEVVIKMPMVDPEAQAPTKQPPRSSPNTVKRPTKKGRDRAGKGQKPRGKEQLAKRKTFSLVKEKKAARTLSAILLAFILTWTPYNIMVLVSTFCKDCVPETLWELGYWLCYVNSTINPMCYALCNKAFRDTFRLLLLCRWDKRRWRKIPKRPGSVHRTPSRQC

With `C=C(CC(=O)O)C(=O)O`, the Potency entry in [1], in experiment [2], in [3], in experiment [4], in experiment [5] and in [6] was “inactive” throughout. For the same compound, the Potency result in experiment [7], in experiment [8], in [9], in [10], in experiment [11] and in experiment [12] was “inactive” throughout. In addition, the Potency result in experiment [13], in experiment [14], in [15], in [16], in [17] and in [18] was “inactive” in each case. Besides, the Potency entry in experiment [19] is “inactive”.
On to `CCCCCCCCC`, for which the Potency entry in experiment [1], in experiment [2], in experiment [3], in experiment [4], in [5] and in experiment [20] was “inactive” each time. In addition, the Potency entry in experiment [6], in [8], in [9], in experiment [10], in experiment [11] and in experiment [12] was “inactive” each time. Also, the Potency entry in experiment [13], in experiment [14], in experiment [15], in experiment [16], in experiment [18] and in experiment [19] was “inactive” in each case.
Regarding `CCC(C)(C)C(=O)O[C@H]1C[C@@H](C)C=C2C=C[C@H](C)[C@H](CC[C@@H]3C[C@@H](O)CC(=O)O3)[C@H]21`, the Potency result in experiment [1], in experiment [2], in experiment [3], in experiment [4], in experiment [5] and in experiment [6] was “inactive” throughout. In addition, the Potency result in experiment [7], in [8], in [9], in experiment [14], in experiment [16] and in experiment [18] was “inactive” throughout. Besides, the Potency in [19] is 19.3 µM (active) and inactive.
In the case of `CN(C)c1ccc(C(=C2C=CC(=[N+](C)C)C=C2)c2ccccc2)cc1`, the Potency in experiment [1] was 4.33 µM (active) and 6.68 µM (active); in [2] it was 1.22 µM (active); in experiment [6], 14.5 µM (active) [middle of 4 runs]; in experiment [8], 4.08 µM (active) and 3.97 µM (active); in experiment [12] it was 4.72 µM (active) and inactive and 18.3 µM (active); in [19], 16.8 µM (active). Also, the Potency result in experiment [3], in experiment [4], in experiment [5], in experiment [20], in experiment [10] and in experiment [11] was “inactive” throughout. Moreover, the Potency result in [13] and in experiment [16] was “inactive” each time.
With `O=[N+]([O-])C(CO)(CO)CO`, the Potency entry in experiment [1], in experiment [2], in experiment [3], in experiment [4], in [5] and in experiment [6] was “inactive” in each case. Moreover, the Potency entry in experiment [7], in experiment [8], in experiment [9], in experiment [10], in [12] and in [13] was “inactive” each time. The Potency entry in [14], in [15], in [16], in experiment [17], in experiment [18] and in experiment [19] was “inactive” throughout.
As for `CCOC(=O)/C=C\C(=O)OCC`, the Potency result in experiment [1], in experiment [2], in experiment [3], in experiment [4], in experiment [5] and in experiment [6] was “inactive” throughout. The Potency entry in experiment [8], in experiment [9], in experiment [10], in [11], in [12] and in [13] was “inactive” each time. The Potency result in [14], in experiment [15], in [16], in experiment [17], in experiment [18] and in experiment [19] was “inactive” each time.
Regarding `Clc1ccccn1`, the Potency entry in experiment [1], in experiment [2], in experiment [3], in [4], in [5] and in experiment [6] was “inactive” in each case. Besides, the Potency result in experiment [7], in [8], in [9], in [10], in experiment [11] and in experiment [12] was “inactive” throughout. The Potency result in experiment [14], in [16], in experiment [17], in experiment [18] and in experiment [19] was “inactive” in each case.
For `CC#C[C@]1(O)CC[C@H]2[C@@H]3CCC4=CC(=O)CCC4=C3[C@@H](c3ccc(N(C)C)cc3)C[C@@]21C`, the Potency entry in experiment [1], in experiment [2], in [3], in [4], in [5] and in experiment [6] was “inactive” throughout. Further, the Potency result in experiment [7], in experiment [8], in [16], in experiment [18] and in experiment [19] was “inactive” in each case.
